Screen size: about 5,500 compounds; about 2,000 (36%) were called active. Roughly 18% stayed inconclusive and do not appear here. No stated cut-off is given here; in the data, active means normalized growth mostly below about 0.91 (no sharp cut-off); inconclusive means no clear call, values can overlap the other calls; inactive means mostly above about 0.92. The list shows a part of the results.
Assay: chemical genetic growth profiling, strain panel (AID 1159580);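 further: tested at 20 µM; growth read once vehicle control cultures reached saturation at 30 °C; 1 = growth at the plate median or of vehicle wells; lower values mean less growth of the strain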
Settings: S. cerevisiae deletion strains, growth OD

Measured: normalized growth

COc1ccc2nc(S(=O)Cc3ncc(C)c(OC)c3C)[nH]c2c1 (centres undefined)
inactive: locus YAL026C, strain drs2, active compounds read low 1 | locus YAL030W, strain snc1, active compounds read low 1.02 | locus YBL061C, strain skt5, active compounds read low 1.01 | locus YBR023C, strain chs3, active compounds read low 0.957 | locus YBR171W, strain sec66, active compounds read low 1.02 | locus YBR231C, strain swc5, active compounds read low 0.953 | locus YCL011C, strain gbp2, active compounds read low 1.01 | locus YCL016C, strain dcc1, active compounds read low 0.962 | locus YCL061C, strain MRC1, active compounds read low 1.01 | locus YCL069W, strain vba3, active compounds read low 1.02 | locus YCR088W, strain abp1, active compounds read low 1.02 | locus YDL005C, strain med2, active compounds read low 1.02 | locus YDL040C, strain nat1, active compounds read low 1.02 | locus YDR001C, strain nth1, active compounds read low 1.02 | locus YDR137W, strain rgp1, active compounds read low 0.907 | locus YDR159W, strain sac3, active compounds read low 0.975 | locus YDR195W, strain ref2 1.02 | locus YDR297W, strain sur2, active compounds read low 1.01 | locus YDR334W, strain swr1, active compounds read low 1.01 | locus YDR335W, strain msn5, active compounds read low 1 | locus YEL003W, strain gim4, active compounds read low 1.01 | locus YEL037C, strain rad23, active compounds read low 1.02 | locus YEL061C, strain CIN8 (second series), active compounds read low 1.02 | locus YER015W, strain faa2, active compounds read low 0.987 | locus YER016W, strain bim1, active compounds read low 1.02 | locus YER111C, strain swi4, active compounds read low 1.02 | locus YFR010W, strain ubp6, active compounds read low 0.999 | locus YGL167C, strain pmr1, active compounds read low 1.02 | locus YGL173C, strain kem1, active compounds read low 1.01 | locus YGL227W, strain vid30, active compounds read low 1.02 | locus YGL240W, strain doc1, active compounds read low 0.934 | locus YGL253W, strain hxk2, active compounds read low 1.01 | locus YHR027C, strain rpn1, active compounds read low 1.01 | locus YHR079C, strain IRE1, active compounds read low 0.885 | locus YHR142W, strain chs7, active compounds read low 1.01 | locus YJL092W, strain hpr5, active compounds read low 1.02 | locus YJL095W, strain BCK1 (second series), active compounds read low 1.02 | locus YJL115W, strain asf1, active compounds read low 1.02 | locus YJL129C, strain trk1, active compounds read low 0.994 | locus YJL154C, strain vps35, active compounds read low 1.02 | locus YJL164C, strain tpk1, active compounds read low 0.942 | locus YJL166W, strain qcr8, active compounds read low 0.911 | locus YJL187C, strain SWE1, active compounds read low 0.998 | locus YJR066W, strain TOR1, active compounds read low 0.879 | locus YKL160W, strain elf1, active compounds read low 0.941 | locus YKR026C, strain gcn3, active compounds read low 1.01 | locus YKR091W, strain srl3, active compounds read low 1.02 | locus YLL001W, strain dnm1, active compounds read low 1.01 | locus YLL026W, active compounds read low 0.983 | locus YLL041C, strain sdh2, active compounds read low 1.02 | locus YLR027C, strain aat2, active compounds read low 0.948 | locus YLR258W, strain gsy2, active compounds read low 0.989 | locus YLR342W, strain FKS1, active compounds read low 1.01 | locus YLR357W, strain rsc2, active compounds read low 1 | locus YLR370C, strain arc18, active compounds read low 1.02 | locus YLR384C, strain iki3, active compounds read low 1.03 | locus YML120C, strain ndi1, active compounds read low 0.975 | locus YMR058W, strain fet3, active compounds read low 0.999 | locus YMR125W, strain sto1, active compounds read low 1.01 | locus YMR129W, active compounds read low 1.03 | locus YMR205C, strain PFK2, active compounds read low 0.915 | locus YMR231W, strain pep5, active compounds read low 1.01 | locus YNL183C, strain NPR1, active compounds read low 0.86 | locus YNL209W, strain ssb2, active compounds read low 0.98 | locus YNL248C, strain rpa49, active compounds read low 1.02 | locus YNL322C, strain KRE1 (second series), active compounds read low 1.03 | locus YNR049C, strain mso1, active compounds read low 1.02 | locus YOR001W, strain rrp6, active compounds read low 0.996 | locus YOR080W, strain dia2, active compounds read low 1.01 | locus YOR083W, strain WHI5, active compounds read low 0.984 | locus YOR231W, strain MKK1, active compounds read low 1.04 | locus YOR265W, strain rbl2, active compounds read low 0.995 | locus YOR270C, strain vph1, active compounds read low 0.994 | locus YOR290C, strain snf2, active compounds read low 0.991 | locus YPL078C, strain atp4, active compounds read low 0.989 | locus YPL106C, strain sse1, active compounds read low 1 | locus YPL240C, strain hsp82, active compounds read low 1.01 | locus YPL256C, strain CLN2, active compounds read low 0.988
active: locus YAL021C, strain ccr4, active compounds read low 0.795 | locus YBR009C, strain hhf1, active compounds read low 0.907 | locus YBR279W, strain paf1, active compounds read low 0.913 | locus YDR069C, strain doa4, active compounds read low 0.812 | locus YDR392W, strain spt3, active compounds read low 0.556 | locus YER155C, strain BEM2 (second series), active compounds read low 0.812 | locus YHR013C, strain ard1, active compounds read low 0.753 | locus YHR030C, strain SLT2, active compounds read low 0.791 | locus YJL095W, strain BCK1, active compounds read low 0.752 | locus YLR221C, strain rsa3, active compounds read low 0.904 | locus YLR262C, strain YPT6 (second series), active compounds read low 0.857 | locus YLR320W, strain mms22, active compounds read low 0.765 | locus YNL071W, strain lat1, active compounds read low 0.702 | locus YOR070C, strain gyp1, active compounds read low 0.897 | locus YOR106W, strain vam3, active compounds read low 0.857 | locus YPL051W, strain arl3, active compounds read low 0.846

Source: PubChem BioAssay AID1159580 (chemical genetic matrix, 2015)
